# Screening data (PubChem BioAssay)
# ERG-DNA inh = blocks human ERG Ets domain binding to DNA. fluorescence polarization, His-ERG Ets domain / labelled DNA. AID 624246. P11308. Potency, µM (highest dose often 76.9 µM), for inactives: top-dose FP activity, negative = inhibition, usual class: inhibitors. hit rate 0.028% among 370,000; active = well fitted inhibition curve with a large enough effect in the polarisation, with a control signal flat; inconclusive = small, poorly fitted or top-dose-only effect, or effect the other way, or a change in a side signal; inactive = no such curve, though single readings can be large or run the other way; the % refers to the polarisation;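 note: polarization taken with two DNA probes labelled with fluorescein and Texas red; potency is the fitted concentration of half-maximal effect; % of control where 0% means no effect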
#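 His-tagged ERG Ets domain (1 uM in the protein solution; 300mM KCl, 50mM Tris-HCl, 1mM EDTA, 1mM DTT, pH 7.5) received compound, then a probe mix of 5 nM fluorescein-DNA and 100nM Texas-615-DNA. Fluorescence polarization was read for both dyes.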
# D1 PAM = potentiators of human D1 dopamine receptor; HEK293 TREx D1 cells, calcium flux, dopamine EC20 potentiation; potentiation, % at 10 µM; hit rate 0.036% among 360,000; in the data active = potentiation above about 30%; note: 0% is about no effect
# D1 agonist = human D1 receptor agonism; P21728; HEK293 T-REx D1 cells, calcium flux, agonist mode; activation, % at 2 µM; hit rate 1% among 360,000; in the data active = activation above about 30%; note: 0% is about no effect
#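 Agonism was scored from calcium flux recorded over 180 s (1 read/s) after pintool compound addition, following a 10-cycle baseline. Cells were inducible force-coupled HEK293 TREx D1, plated overnight at 30 C and loaded with no-wash calcium dye.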
# DRD3 agonist = agonists of human D3 dopamine receptor | max activation, % | AID 652048 | D3R DiscoveRx beta-arrestin cells, luminescence, 90 min | hit rate 0.58% among 410,000; in the data active = max activation above about 30%; note: 0% is about no effect
# Target sequence (P35462 whole entry, looked up): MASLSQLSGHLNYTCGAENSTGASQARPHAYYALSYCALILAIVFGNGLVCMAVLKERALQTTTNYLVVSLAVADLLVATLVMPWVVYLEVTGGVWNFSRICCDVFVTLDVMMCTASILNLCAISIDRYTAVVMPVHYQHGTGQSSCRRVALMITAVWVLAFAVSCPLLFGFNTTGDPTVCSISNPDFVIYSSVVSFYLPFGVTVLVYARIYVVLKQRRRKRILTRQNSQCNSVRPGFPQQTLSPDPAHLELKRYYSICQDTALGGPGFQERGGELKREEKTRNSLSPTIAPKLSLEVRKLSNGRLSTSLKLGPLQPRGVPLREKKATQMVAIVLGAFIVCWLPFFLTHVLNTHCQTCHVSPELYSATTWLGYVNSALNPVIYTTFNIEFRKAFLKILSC
#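 Agonist-mode cell screen: cells plated at 1500/well and incubated overnight at 37 °C, then exposed to library compounds for 90 min at 37 °C. Detection reagent was added for 30–60 min at room temperature, and luminescence was read.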
# D3 antag = D3 dopamine receptor (human) antagonism; P35462; AID 652054; hit rate 2.5% among 360,000; D3R cells, DiscoveRx beta-arrestin luminescence, antagonist mode; active compounds read low; max response, negative = inhibition, %; in the data active = max response below about -50%; inconclusive = no clear call, values can overlap the other calls; note: % is set by controls: 0 for no effect and ±100 for the full control effect
#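 Cells expressing the human receptor were seeded at 1500 cells/well, incubated overnight at 37 degrees C in 5% CO2, then exposed to library compounds with dopamine controls for 90 minutes at 37 degrees C before luminescent detection.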
# D1 antag = blocks dopamine activation of the human D1 receptor; P21728; HEK293 TREx D1 cells, calcium flux, dopamine EC80; active compounds read low; activity change, negative = inhibition, % at 10 µM; hit rate 3.2% among 360,000; AID 504652; in the data active = activity change below about -30%; note: % is set by controls: 0 for no effect and ±100 for the full control effect
#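 Compound effects on dopamine-evoked calcium signalling were measured in tetracycline-induced HEK293 Trex D1 cells. Dopamine at EC80 followed a 180 s compound pre-read, and fluorescence was tracked kinetically for 180 s more.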
# Active calls of the source: *; ? = inconclusive; / = no result shown; ! = not active in a repeat. Only some compounds are listed: those with a hit (about 6.1% of all), similar ones and a draw of the others.
SMILES,ERG-DNA inh,D1 PAM,D1 agonist,DRD3 agonist,D3 antag,D1 antag
Cc1nc2nc(SCC(=O)C(C)(C)C)[nH]c2cc1Br,-3%,-8,0,-15,52,-47*
COc1ccccc1Oc1ccc2c(c1)C(=O)N(c1cccc(O)c1)C2=O,5%,-7,4,6,16,-22
COc1ccc2sc3ccccc3c(=O)c2c1,-2%,2,3,-3,21,8
CCn1ncc(/C=N/NC(=O)c2ccc3c(c2)OCO3)c1C,0%,-4,1,-1,-8,-74*
Cc1ccc(/C=N/NC(=O)C(=O)N/N=C/c2ccc(C)o2)o1,-5%,-2,-1,5,27,-31*
O=C1NC(=NCc2ccccc2)NC1(c1ccccc1)c1ccccc1,7%,/,/,-4,-2,/
O=C(C1COc2ccccc2O1)N1CCN(Cc2ccc3c(c2)OCO3)CC1 (stereo unspecified),8%,-10,4,-20,?,-21
O=C(/C=C/c1ccc(F)cc1)Nc1nc2ccccc2[nH]1,/,-1,5,/,/,-31*
COc1ccc(C(=O)NC2CC3CCCC(C2)N3Cc2ccccc2)cc1 (stereo unspecified),-2%,-12,2,-21,-108*,-49*
Cc1nc(SCC(=O)NCc2ccco2)c2c(=O)n(C)c(=O)n(CC(C)C)c2n1,/,0,2,/,/,-6
Cc1cc(Cl)n2c(nc3ccccc32)c1C#N,6%,-5,0,-16,-73*,10
O=C(NCCOc1ccccc1)[C@@H]1CCCN1C(=O)c1cccs1,-7%,/,/,-12,-4,/
COc1ccc(C2=C(CN(C)C)C(c3ccccc3)c3ccccc3O2)cc1 (stereo unspecified),-9%,-6,5,-14,-11,25
CC(C)c1ccc(NC(=O)C(Cc2ccccc2)NS(=O)(=O)c2ccc3c(c2)oc(=O)n3C)cc1 (stereo unspecified),1%,-7,5,6,/,-37*
COC(=O)NNC(=O)c1ccc(Cl)cc1Cl,-7%,-2,2,-1,6,-14
Nc1ncnc(Nc2c(F)cccc2F)n1,6%,-2,2,4,-12,-3
CC(=O)c1cccc(CN2CCCC(C(=O)Nc3ccc(-c4ccco4)cc3)C2)c1 (stereo unspecified),13%,-11,12,-13,-21,-46*
CCN(CC)C(=O)C1CCCN(Cc2ccc3c(c2)OCO3)C1 (stereo unspecified),8%,9,3,2,-26,-17
COc1ccccc1NC(=O)NCCCN1CCN(c2cccc(Cl)c2)CC1,-7%,-5,10,1,-108*,-69*
CN(CC(=O)Nc1ccccc1Cl)C(=O)Cn1nnc(-c2ccc(F)cc2)n1,5%,-3,1,-24,0,-47*
Clc1ccc(OCCSc2ncccn2)c2ccccc12,-9%,3,8,-9,0,11
CCOC(=O)c1ccc(NC(=O)CN2CCc3ccccc3C2)cc1,1%,5,15,-5,-62*,-4
COc1ccc(N(CC(O)CN2CCCCC2)S(=O)(=O)c2ccc(C)cc2)cc1 (stereo unspecified),-5%,0,1,-1,-80*,-6
COc1ccccc1CCN=C(N)NS(=O)(=O)c1cccs1,9%,5,3,5,-15,-4
Cc1nn(Cc2ccc(F)cc2)c(C)c1NC(=O)C1c2ccccc2Oc2ccccc21,-10%,-4,1,-3,19,10
SMILES,ERG-DNA inh,D1 PAM,D1 agonist,DRD3 agonist,D3 antag,D1 antag
COc1cccc(COC(=O)C2CCN(S(=O)(=O)c3ccc(C)cc3)CC2)c1OC,1%,1,10,6,-7,-38*
CCOc1nc(C)cc(C)c1S(=O)(=O)c1ccc(Cl)cc1,0%,5,0,-16,-7,-1
CNc1nc(Oc2ccc(=O)n(C)n2)nc(N2CCOCC2)n1,-1%,-10,2,7,1,-31*!
CCCCCCc1cc2cc(C(N)=O)c(=N)oc2cc1O,/,1,-1,/,/,8
Cc1cc(NC(=O)OC(C)(C)C)c(-n2nnnc2C(C(=O)c2ccc3c(c2)OCO3)N2CCN(c3ccccn3)CC2)cc1C (stereo unspecified),/,/,/,3,-25,/
Cc1c(C(=O)Nc2ccccc2)sc2nc[nH]c(=O)c12,-7%,-9,-1,4,4,-33*
FC(F)(F)c1ccc(CN2CCCCCC2)cc1,/,-11,3,-11,-13,9
COc1cccc(CNc2nc3ccccc3n2CCN2CCCCC2)c1OC,3%,-7,9,-15,-67*,-25
Cc1ccc(C(=O)NN2C(=O)c3ccc(S(=O)(=O)c4ccc(C(=O)O)cc4)cc3C2=O)cc1,-2%,-10,2,-8,7,-43*
CCc1cc(C(=O)OC)c(NC(=O)CN2CCN(C(=O)C3CCCO3)CC2)s1 (stereo unspecified),?,-2,5,1,0,7
COc1ccc(-n2ncc(S(=O)(=O)c3ccccc3)c2-c2ccc(Cl)cc2)cc1,-1%,-4,10,-1,22,-44*
CC(C)(C)S(=O)N1Cc2cc(CO)cc(-c3ccccc3)c2[C@@H]1CCO (stereo partly specified),8%,/,/,2,2,/
CCN(CC)C(=O)/C(=C/c1ccc2c(c1)OCO2)NC(=O)c1ccc(Br)cc1,3%,-9,3,-5,-1,5
S=c1[nH]nc(-c2cccs2)n1/N=C/c1cn(-c2ccccc2)nc1-c1cccs1,8%,2,1,30*,14,3
CCCCn1c(N)c(N(CCC(C)C)C(=O)c2cccc(S(=O)(=O)N3CCN(C)CC3)c2)c(=O)[nH]c1=O,-12%,-1,1,3,-3,-4
COc1cc(NC(=O)CCS(=O)(=O)c2nc(-c3cccs3)cc(C(F)(F)F)n2)cc(OC)c1OC,-14%,-7,1,-15,/,15
Cc1ccc(Cl)cc1Nc1nn2c(=O)c3ccc(C(=O)NC(C)c4ccccc4)cc3nc2s1 (stereo unspecified),-4%,2,0,1,/,-54*
O=C(COC(=O)Cc1ccccc1F)Nc1ccc2[nH]c(=O)[nH]c2c1,21%,-2,2,-9,-5,25
CN1/C(=C\C=C(/C#N)C(=O)Nc2ccc(Cl)cc2)C(C)(C)c2ccccc21,-7%,-5,81*,7,24,3
O=S(=O)(Nc1nc2n(n1)C(c1ccccc1)C=C(c1ccc(Cl)cc1)N2)c1ccccc1 (stereo unspecified),-5%,0,32*,-8,/,-14
COc1ccc(CCNC(=S)Nc2cccc(C)c2)cc1,8%,-6,-1,-8,2,1
